Data taken from PubChem BioAssay (Tox21).
Records with an inconclusive call do not appear. Unmarked numbers belong to inactive results. Calls follow the shape of the dose curve; as a rule, active = well fitted curve in the direction sought with a large enough effect in the repeat runs; inconclusive = weak or mixed curves; inactive = no such curve, though single readings can be large; an effect the other way counts as inactive or inconclusive.
% is scaled to controls: 0 for no effect and ±100 for the full control effect.
Also: nearly all actives have a fitted effect of over 50% in size.

Tested on: not listed separately
Experiment: qHTS assay to identify small molecule antagonists of the retinoid-related orphan receptor gamma (ROR-gamma) signaling pathway - cell viability counter screen (AID 1159520)
Details: Tet-on RORgamma CHO cells viability, ATP luminescence, 16 h; series mostly up to 92.4 µM; activity, negative = cytotoxicity: at the top concentration
In short: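 Cytotoxicity was read from cellular ATP (CellTiter-Glo luminescence) after 16 hr at 37 C with 1 uM doxycycline induction. The inducer was added 2 hr after compound transfer to Tet-on ROR gamma CHO cells.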
In the case of `CC(CO)c1ccccc1` (stereo unspecified), the “activity, negative = cytotoxicity” value is reported as 3.95%. For `CCOc1cc([N+](=O)[O-])c(OCC)cc1N1CCOCC1`, the “activity, negative = cytotoxicity” value was -2.13%. For `CC(=O)c1sc(C)nc1C`, the “activity, negative = cytotoxicity” value was -9.03%. For `O=S(O)(O)=S`, the activity, negative = cytotoxicity was 8.82% [at 8.39 µM]. In the case of `N[C@@H](COP(=O)(O)O)C(=O)O`, the activity, negative = cytotoxicity is reported as -0.691% [at 19 µM]. With `CCCCC(CC)COCCO` (stereo unspecified) the “activity, negative = cytotoxicity” value was -4.82%. In the case of `CN1C(C)(C)CCCC1(C)C`, the “activity, negative = cytotoxicity” value is reported as -0.663% [at 42.5 µM]. With `Nc1nnc(-c2cccc(Cl)c2Cl)c(N)n1` the “activity, negative = cytotoxicity” value was 0.091% [at 42.5 µM]. For `COc1nccnc1NS(=O)(=O)c1ccc(N)cc1`, the “activity, negative = cytotoxicity” value was -3.25% [at 42.5 µM]. With `Nc1ncnc(Nc2ccccc2)n1` the “activity, negative = cytotoxicity” value was -0.993% [at 42.5 µM]. With `CC1=CCC(C(C)C)=CC1` the “activity, negative = cytotoxicity” value was 2.36%. With `CCCOC(=O)C(C)O` (stereo unspecified) the “activity, negative = cytotoxicity” value was 1.73%. For `CCOCCOCCOCC`, the “activity, negative = cytotoxicity” value was 10%. With `CC(=C(CCOC(=O)C(C)C)SSC(CCOC(=O)C(C)C)=C(C)N(C=O)Cc1cnc(C)nc1N)N(C=O)Cc1cnc(C)nc1N` the “activity, negative = cytotoxicity” value was 3.67% [at 42.5 µM]. In the case of `Cc1c(I)c(=O)n(-c2ccccc2)n1C`, the “activity, negative = cytotoxicity” value is reported as 4.87% [at 42.5 µM]. In the case of `CCCCCCCCSCC`, the “activity, negative = cytotoxicity” value is reported as 8.3%. With `CCC(C=O)CC` the “activity, negative = cytotoxicity” value was -0.512%. In the case of `CCN(CC)CC(=O)Nc1c(C)cccc1C`, the “activity, negative = cytotoxicity” value is reported as 0.638% [at 42.5 µM]. With `NC(CO)C(=O)NNCc1ccc(O)c(O)c1O` (stereo unspecified) the “activity, negative = cytotoxicity” value was 0.157% [at 42.5 µM]. In the case of `CCCCCCCCCCl`, the “activity, negative = cytotoxicity” value is reported as 4.05%. For `CCOC(=O)c1ncn2c1CN(C)C(=O)c1cc(F)ccc1-2`, the “activity, negative = cytotoxicity” value was -2.69% [at 42.5 µM]. Molecule `N[C@@H](CCC(=O)N[C@@H](CS)C(=O)NCC(=O)O)C(=O)O` has an activity, negative = cytotoxicity of 4.19% [at 19 µM]. For `Cc1cc(C(C)(C)C)c(O)c(C)c1CC1=NCCN1`, the “activity, negative = cytotoxicity” value was 7.43% [at 42.5 µM]. For `O=C(O)Cc1ccc(Cl)cc1Cl`, the “activity, negative = cytotoxicity” value was -12.8%. In the case of `COc1cc(C(=S)N2CCOCC2)cc(OC)c1OC`, the “activity, negative = cytotoxicity” value is reported as -2.89% [at 42.5 µM]. With `Cc1ccccc1C(=O)Nc1ccc(C(=O)N2CCCC(N(C)C)c3ccccc32)cc1` (stereo unspecified) the “activity, negative = cytotoxicity” value was -9.56% [at 42.5 µM]. For `CCCCCCCCC1CCC(=O)O1` (stereo unspecified), the “activity, negative = cytotoxicity” value was 2.4%. With `NS(=O)(=O)c1ccc(NC(=O)CCC(=O)O)cc1` the “activity, negative = cytotoxicity” value was 0.622% [at 42.5 µM]. In the case of `CCCCCCCCCCCCCC`, the “activity, negative = cytotoxicity” value is reported as 11.9%.

Target: Nuclear receptor ROR-gamma (Homo sapiens) (UniProt P51449)
Experiment: qHTS assay to identify small molecule antagonists of the retinoid-related orphan receptor gamma (ROR-gamma) signaling pathway (AID 1159521;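 also: CHO cells with doxycycline inducible ROR-gamma driving an RORE luciferase reporter; top concentration of the series differs between compounds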)
Details: Tet-on RORgamma CHO cells, RORE-luciferase, 16 h; series mostly up to 92.4 µM; activity change, negative = inhibition: at the top concentration
In short: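 Tet-on RORγ CHO cells carrying a ROR response element–luciferase reporter were pretreated with compounds for 2 h, then induced with 1 uM (final) doxycycline hyclate for 16 h at 37 C. Antagonism was read as decreased ONE-Glo luminescence.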
In the case of `CC(CO)c1ccccc1` (stereo unspecified), the “activity change, negative = inhibition” value is reported as 1.98%. With `CCOc1cc([N+](=O)[O-])c(OCC)cc1N1CCOCC1` the “activity change, negative = inhibition” value was -15.1%. For `CC(=O)c1sc(C)nc1C`, the “activity change, negative = inhibition” value was 0.566%. In the case of `O=S(O)(O)=S`, the activity change, negative = inhibition is reported as 6.6% [at 8.39 µM]. In the case of `CCO[Si](CCCS)(OCC)OCC`, the “activity change, negative = inhibition” value is reported as 2.03%. `N[C@@H](COP(=O)(O)O)C(=O)O` gave an activity change, negative = inhibition of -15% [at 19 µM]. For `Brc1ccc(-c2ccccc2)cc1`, the “activity change, negative = inhibition” value was -9.63%. In the case of `CCCCC(CC)COCCO` (stereo unspecified), the “activity change, negative = inhibition” value is reported as 25.1%. In the case of `CN1C(C)(C)CCCC1(C)C`, the “activity change, negative = inhibition” value is reported as -4.89% [at 42.5 µM]. For `Nc1nnc(-c2cccc(Cl)c2Cl)c(N)n1`, the “activity change, negative = inhibition” value was 16.7% [at 42.5 µM]. For `COc1nccnc1NS(=O)(=O)c1ccc(N)cc1`, the “activity change, negative = inhibition” value was 6.53% [at 42.5 µM]. For `Nc1ncnc(Nc2ccccc2)n1`, the “activity change, negative = inhibition” value was 47.8% [at 42.5 µM]. `CN1CCN(CC(=O)N2c3ccccc3C(=O)Nc3cccnc32)CC1` showed an activity change, negative = inhibition of 14.7% [at 8.39 µM]. For `CCCOC(=O)C(C)O` (stereo unspecified), the “activity change, negative = inhibition” value was 11.3%. With `CCOCCOCCOCC` the “activity change, negative = inhibition” value was 26.3%. For `CC(=C(CCOC(=O)C(C)C)SSC(CCOC(=O)C(C)C)=C(C)N(C=O)Cc1cnc(C)nc1N)N(C=O)Cc1cnc(C)nc1N`, the “activity change, negative = inhibition” value was 12.2% [at 42.5 µM]. With `COc1ccc(-c2cc(=O)c3c(O)cc(O[C@@H]4O[C@H](CO[C@@H]5O[C@@H](C)[C@H](O)[C@@H](O)[C@H]5O)[C@@H](O)[C@H](O)[C@H]4O)cc3o2)cc1O` the “activity change, negative = inhibition” value was 24.4% [at 42.5 µM]. For `Cc1c(I)c(=O)n(-c2ccccc2)n1C`, the “activity change, negative = inhibition” value was 7.49% [at 42.5 µM]. With `CCCCCCCCSCC` the “activity change, negative = inhibition” value was 1.66%. In the case of `CCC(C=O)CC`, the “activity change, negative = inhibition” value is reported as 29.9%. For `COc1cc(NS(=O)(=O)c2ccc(N)cc2)nc(OC)n1`, the “activity change, negative = inhibition” value was 32.6% [at 42.5 µM]. In the case of `CCN(CC)CC(=O)Nc1c(C)cccc1C`, the “activity change, negative = inhibition” value is reported as 7.61% [at 42.5 µM]. For `NC(CO)C(=O)NNCc1ccc(O)c(O)c1O` (stereo unspecified), the “activity change, negative = inhibition” value was 22% [at 42.5 µM]. With `CCCCCCCCCCl` the “activity change, negative = inhibition” value was 28.2%. With `CCOC(=O)c1ncn2c1CN(C)C(=O)c1cc(F)ccc1-2` the “activity change, negative = inhibition” value was 9.51% [at 42.5 µM]. For `N[C@@H](CCC(=O)N[C@@H](CS)C(=O)NCC(=O)O)C(=O)O`, the activity change, negative = inhibition was -1.88% [at 19 µM]. In the case of `Cc1cc(C(C)(C)C)c(O)c(C)c1CC1=NCCN1`, the “activity change, negative = inhibition” value is reported as 32.4% [at 42.5 µM]. With `O=C(O)Cc1ccc(Cl)cc1Cl` the “activity change, negative = inhibition” value was -4.11%. For `O=C(OCc1ccccc1)C(=O)OCc1ccccc1`, the “activity change, negative = inhibition” value was 1.83%. In the case of `CC(C)C(=O)OCCc1ccccc1`, the “activity change, negative = inhibition” value is reported as -0.435%. With `COc1cc(C(=S)N2CCOCC2)cc(OC)c1OC` the “activity change, negative = inhibition” value was 4.35% [at 42.5 µM]. For `COc1ccc(S(=O)(=O)N2c3ccc(Cl)cc3[C@@](O)(c3ccccc3Cl)[C@H]2C(=O)N2CCC[C@@H]2C(N)=O)cc1OC`, the “activity change, negative = inhibition” value was 24.4% [at 42.5 µM]. With `Cc1ccccc1C(=O)Nc1ccc(C(=O)N2CCCC(N(C)C)c3ccccc32)cc1` (stereo unspecified) the “activity change, negative = inhibition” value was -26.3% [at 42.5 µM]. In the case of `CCCCCCCCC1CCC(=O)O1` (stereo unspecified), the “activity change, negative = inhibition” value is reported as 183%. For `NS(=O)(=O)c1ccc(NC(=O)CCC(=O)O)cc1`, the “activity change, negative = inhibition” value was 2.96% [at 42.5 µM]. With `CCCCCCCCCCCCCC` the “activity change, negative = inhibition” value was -4.67%. For `CC(=O)OC(C)OC(=O)C(C)c1ccc(-c2ccccc2)c(F)c1` (stereo unspecified), the “activity change, negative = inhibition” value was 8.23% [at 42.5 µM].
